From the supplement of paper PMC12645437, “Orthogonal IMiD-Degron Pairs Induce Selective Protein Degradation in Cells” (ACS Chemical Biology, 2025)
The full ranking holds about 8,300 sequences; the median of “log2 fold change of degron read counts, EGFP-low vs EGFP+ sorted cells (limma voom), compound-induced degradation” is about -1.1, and the highest 2% start at about 3.2. Only a selection was taken, and the highest values are over-represented in it overall.

T1: CRBN, Q96SW2
T1 chain: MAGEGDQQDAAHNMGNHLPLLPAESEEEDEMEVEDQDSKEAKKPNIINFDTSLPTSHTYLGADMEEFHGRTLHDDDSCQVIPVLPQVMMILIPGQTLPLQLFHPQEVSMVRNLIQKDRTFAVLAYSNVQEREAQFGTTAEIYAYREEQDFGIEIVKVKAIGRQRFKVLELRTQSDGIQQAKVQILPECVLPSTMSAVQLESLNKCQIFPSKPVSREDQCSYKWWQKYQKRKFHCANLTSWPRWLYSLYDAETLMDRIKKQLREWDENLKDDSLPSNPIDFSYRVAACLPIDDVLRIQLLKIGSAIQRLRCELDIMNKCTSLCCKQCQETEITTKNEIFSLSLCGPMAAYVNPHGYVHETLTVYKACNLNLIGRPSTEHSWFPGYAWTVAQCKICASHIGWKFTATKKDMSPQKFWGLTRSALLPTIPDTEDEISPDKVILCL

B1: 46L_47L_49P_50I_52G_53F_54Y_55C_67L_, Q9UKT9 (peptide)
chain: LLCPICGFYCTQKGNLLRHIKL
B2: 46L_47N_49P_50I_52G_53F_54Y_55C_67L_, Q9UKT9 (peptide)
chain: LNCPICGFYCTQKGNLLRHIKL
B3: 46L_47T_49P_50I_52G_53F_54Y_55C_67L_, Q9UKT9 (peptide)
chain: LTCPICGFYCTQKGNLLRHIKL
B4: 46L_47K_49P_50I_52G_53F_54Y_55C_67L_, Q9UKT9 (peptide)
chain: LKCPICGFYCTQKGNLLRHIKL
B5: 46L_47E_49P_50I_52G_53F_54Y_55C_67L_, Q9UKT9 (peptide)
chain: LECPICGFYCTQKGNLLRHIKL
B6: 46L_47Y_49P_50I_52G_53F_54Y_55C_67L_, Q9UKT9 (peptide)
chain: LYCPICGFYCTQKGNLLRHIKL
B7: 46F_47C_49E_50I_52G_53H_54I_55F_67L_, Q9UKT9 (peptide)
chain: FCCEICGHIFTQKGNLLRHIKL
B8: 46F_47L_49N_50Q_52G_53R_54T_55F_67L_, Q9UKT9 (peptide)
chain: FLCNQCGRTFTQKGNLLRHIKL
B9: 46F_47N_49P_50Q_52G_53A_54N_55F_67L_, Q9UKT9 (peptide)
chain: FNCPQCGANFTQKGNLLRHIKL
B10: 46F_47T_49E_50I_52G_53A_54Y_55F_67L_, Q9UKT9 (peptide)
chain: FTCEICGAYFTQKGNLLRHIKL
B11: 46F_47I_49N_50I_52G_53A_54T_55F_67L_, Q9UKT9 (peptide)
chain: FICNICGATFTQKGNLLRHIKL
B12: 46F_47A_49N_50I_52G_53A_54Q_55F_67L_, Q9UKT9 (peptide)
chain: FACNICGAQFTQKGNLLRHIKL
B13: 46F_47W_49N_50I_52G_53A_54Q_55F_67L_, Q9UKT9 (peptide)
chain: FWCNICGAQFTQKGNLLRHIKL
B14: 46F_47R_49N_50I_52G_53A_54Q_55F_67L_, Q9UKT9 (peptide)
chain: FRCNICGAQFTQKGNLLRHIKL
B15: 46F_47V_49N_50I_52G_53A_54Q_55F_67L_, Q9UKT9 (peptide)
chain: FVCNICGAQFTQKGNLLRHIKL
B16: 46F_47Q_49N_50I_52G_53A_54Q_55F_67L_, Q9UKT9 (peptide)
chain: FQCNICGAQFTQKGNLLRHIKL
B17: 46F_47Y_49N_50I_52G_53A_54Q_55F_67L_, Q9UKT9 (peptide)
chain: FYCNICGAQFTQKGNLLRHIKL

Target: T1, CRBN, Q96SW2
Test: log2 fold change of degron read counts, EGFP-low vs EGFP+ sorted cells (limma voom), compound-induced degradation; higher = more compound-induced degradation of the degron-EGFP fusion; degrons are variants of IKZF1/3 zinc finger 2; compound dose not given here
Conditions: Jurkat, 18 h
Procedure: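 Pooled library of 8380 IKZF3 ZF2 degron mutants (positions 146-167 varied within the IKZF3 130-189 degron; only the varied core is printed, flanks not printed) fused to EGFP with IRES-mCherry, lentivirally expressed in Jurkat cells. mCherry+ cells were treated with one IMiD compound for 18 h (dose not stated) and FACS-sorted into EGFP-low and EGFP+ populations. Degron sequences were counted by NGS, and log2FC (EGFP-low vs EGFP+) was estimated by limma voom over 3 biological replicates.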

[1] = compound: compound 19 (5-tert-butyl-thalidomide)
[2] = compound: compound 22 (5-morpholino-thalidomide)
[3] = compound: compound 33 (diphenyl IMiD analogue)
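Note: pooled lentiviral library of zinc finger degron-EGFP fusions in mCherry-positive Jurkat cells, FACS-sorted after compound exposure, with degron abundance counted by next-generation sequencing.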

Row | Sequence | log2 fold change of degron read counts [1] | log2 fold change of degron read counts [2] | log2 fold change of degron read counts [3] | log2 fold change of degron read counts (compound: thalidomide)
1 | B1 | 0.305 | 0.574 | 1.63 | 1.96
2 | B2 | 1.76 | 1.72 | 1.52 | 2.04
3 | B3 | 1.69 | 2.58 | 2.93 | 3.24
4 | B4 | -0.431 | -0.605 | -1.14 | 0.828
5 | B5 | 0.407 | 0.1 | 2.47 | 3.34
6 | B6 | 3.22 | 3.11 | 2.72 | 1.82
7 | B7 | -2.19 | -2.44 | -1.42 | -1.61
8 | B8 | -2.4 | -2.94 | -3.37 | -2.18
9 | B9 | -1.43 | -2.18 | -1.52 | -2.31
10 | B10 | 0.598 | 1.53 | 2.02 | 2.85
11 | B11 | -1.79 | 0.00658 | 1.15 | 1.1
12 | B12 | 2.04 | 1.62 | 0.179 | -0.104
13 | B13 | 2.02 | 3.59 | 1.86 | 0.626
14 | B14 | -1.02 | -0.868 | -0.156 | 0.111
15 | B15 | -0.604 | 1.47 | 2.69 | 1.92
16 | B16 | -0.94 | 1.3 | 1.62 | 3.28
17 | B17 | 2.24 | 3.15 | 1.75 | 0.339
